As a reminder, the inhibition is the relative decrease from the control value, in per cent.

Each structure is given as a SMILES string. Several values for one entry are separate records, joined by “and”; a condition that tells them apart may be missing. Identical values can stand only once.

From ChEMBL document CHEMBL1961873, “Compounds: GSK PKIS; Assays: Nanosyn kinase panel” (2012) come the findings set out here.

In one experiment the target is Proto-oncogene tyrosine-protein kinase receptor Ret (Homo sapiens) (UniProt P07949). Conditions: at 0.1 µM.
Proto-oncogene tyrosine-protein kinase receptor Ret (Homo sapiens), sequence (P07949 whole entry): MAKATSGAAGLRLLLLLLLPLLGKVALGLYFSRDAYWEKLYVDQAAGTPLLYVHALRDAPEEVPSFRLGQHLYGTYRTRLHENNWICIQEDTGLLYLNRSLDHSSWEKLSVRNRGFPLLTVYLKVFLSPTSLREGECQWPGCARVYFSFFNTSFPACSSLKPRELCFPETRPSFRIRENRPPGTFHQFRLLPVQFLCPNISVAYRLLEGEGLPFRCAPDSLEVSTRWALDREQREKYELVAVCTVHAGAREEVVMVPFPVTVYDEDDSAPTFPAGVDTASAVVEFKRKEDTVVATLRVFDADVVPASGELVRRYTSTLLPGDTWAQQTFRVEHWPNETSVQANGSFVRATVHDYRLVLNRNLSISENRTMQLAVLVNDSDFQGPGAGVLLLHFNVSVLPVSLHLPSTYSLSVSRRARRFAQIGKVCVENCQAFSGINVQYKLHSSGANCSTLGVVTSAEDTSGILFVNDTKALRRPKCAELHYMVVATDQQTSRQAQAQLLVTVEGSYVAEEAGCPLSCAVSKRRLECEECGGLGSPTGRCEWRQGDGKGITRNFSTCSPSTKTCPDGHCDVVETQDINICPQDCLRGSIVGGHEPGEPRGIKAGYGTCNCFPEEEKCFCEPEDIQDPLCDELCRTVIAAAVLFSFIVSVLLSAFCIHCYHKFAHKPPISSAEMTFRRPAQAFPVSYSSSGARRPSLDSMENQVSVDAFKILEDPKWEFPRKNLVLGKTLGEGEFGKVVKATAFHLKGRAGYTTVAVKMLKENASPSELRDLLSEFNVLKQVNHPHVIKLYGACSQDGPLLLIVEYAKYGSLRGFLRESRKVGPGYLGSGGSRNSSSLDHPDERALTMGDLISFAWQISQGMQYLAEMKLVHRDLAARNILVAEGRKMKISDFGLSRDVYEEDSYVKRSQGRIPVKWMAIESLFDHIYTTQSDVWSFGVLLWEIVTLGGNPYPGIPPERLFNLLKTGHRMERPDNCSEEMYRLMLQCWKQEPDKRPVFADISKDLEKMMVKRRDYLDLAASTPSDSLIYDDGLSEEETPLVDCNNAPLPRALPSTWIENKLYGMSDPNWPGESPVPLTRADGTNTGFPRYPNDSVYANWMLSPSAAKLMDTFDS
Turning to `Cc1nnc(-c2cccc(-c3ccc(C(=O)NCC4CC4)cc3)c2)o1`, the inhibition was 4.13%.
On the same count and under the same terms, the result for `CS(=O)(=O)Nc1ccc(-c2cc(-c3ccccc3)cc(C(N)=O)c2N)cc1` reads -0.09%; that for `CN1CCC(n2cnc(-c3ccc(F)cc3)c2-c2ccnc(NCCO)n2)CC1`, 1.17%; that for `COC(=O)Nc1nc2ccc(Oc3ccc(NC(=O)Nc4cc(C(F)(F)F)ccc4F)cc3)cc2s1`, 86.7%.
`COc1ccc(Nc2ncc(-c3ccccc3)o2)cc1OC`: the inhibition is 6.8%.
For `OCCCNc1nccc(-c2c(-c3ccc(F)cc3)nn3cc(C(F)(F)F)ccc23)n1`, the inhibition amounted to 4.24%.
On the same count and under the same terms, the figure for `Fc1cccc(COc2ccc(Nc3ncncc3C#Cc3ccccc3)cc2Cl)c1` is -0.25%; for `CS(=O)(=O)CCNCc1ccc(-c2ccc3ncnc(Nc4ccc(OCc5cccc(C(F)(F)F)c5)cc4)c3c2)o1` it is 3.22%; for `CS(=O)(=O)CCNCc1ccoc1-c1ccc2ncnc(Nc3ccc(OCc4ccccc4)cc3)c2c1` it is 3.73%.
Consider `N#Cc1cccc(Nc2ncc(-c3ccccc3)o2)c1`, for which the inhibition came out at 2.14%.
On to `N#Cc1ccc2c(-c3ccnc(NC4CC4)n3)c(-c3ccc(F)cc3)nn2c1`, for which the inhibition is 5.41%.
As to `Cc1ccc(-c2cc3c(NC(=O)C4CC4)ncnc3o2)cc1`, the inhibition worked out at 8.44%.
Still for that read-out and setting: the figure for `NS(=O)(=O)c1cccc(N/C=C2\C(=O)Nc3ccccc32)c1` is 7.9%; for `O=C(O[C@H]1CN[C@H](C#Cc2cc3ncnc(Nc4ccc5c(cnn5Cc5ccccc5)c4)c3s2)C1)N1CCOCC1` it is 2.44%; for `Cc1cc(O)cc(C)c1/C=C/c1cncc(C(N)=O)c1` it is 3.99%.
Same read-out and setting: the result for `CS(=O)(=O)CCNCc1ccc(-c2ccc3ncnc(Nc4ccc(OCc5ccccc5)cc4)c3c2)o1` reads 2.99%.

The target is the same in a further experiment. Conditions: at 1 µM.
For the compound `Cc1cc(O)cc(C)c1/C=C/c1cncc(C(=O)OC(C)(C)C)c1`, the inhibition is 7.34%.
The same measure, in the same setting: the figure for `CS(=O)(=O)Nc1ccc(-c2ccc3c(NC(=O)C4CC4)n[nH]c3c2)cc1` is 6.93%.
Same read-out and setting: the figure for `COc1cc2c(cc1Nc1nc(Nc3cccc(F)c3C(N)=O)c3cc[nH]c3n1)N(C(=O)CN1CCN(C(C)C)CC1)CC2` is 5.75%.
The same measure, in the same setting: the figure for `COC(=O)Nc1nc2cc(Oc3ccc(NC(=O)Nc4ccccc4)cc3)ccc2[nH]1` is 26.6%; for `COc1ccccc1-c1cc(/C=C2\C(=O)Nc3ncc(Br)cc32)cc(Br)c1O` it is 11.1%; for `O=C(Nc1n[nH]c2nnc(-c3cccnc3)cc12)C1CC1` it is 1.55%.
As to `CCOc1ccc2c(-c3ccnc(Nc4cc(OC)cc(C(F)(F)F)c4)n3)cnn2n1`, the inhibition amounted to 13.2%.
The same measure, in the same setting: the result for `O=C(O[C@H]1CN[C@H](C#Cc2cc3ncnc(Nc4ccc(OCc5cccc(F)c5)c(Cl)c4)c3s2)C1)N1CCOCC1` reads 10.6%; that for `CC1=C(C(=O)Nc2ccc3[nH]ncc3c2)C(c2ccc(F)cc2)N=C(c2ccc(C(F)(F)F)nc2)N1` (configuration not stated), 38.6%; that for `Nc1nccc(-c2c(-c3ccc(F)cc3)ncn2C2CCNCC2)n1`, 14.1% and 4.3%.
The same measure, in the same setting: the result for `COc1c(C(N)=O)cc(-c2ccc(Cl)cc2)cc1-c1ccc(S(N)(=O)=O)cc1` reads 4.87%.
Turning to `CCS(=O)(=O)c1ccc(OC)c(Nc2ncc(-c3cccc(F)c3)o2)c1`, the inhibition amounted to 56.6%.
On the same count and under the same terms, the result for `Cc1c2ccc(N(C)c3ccnc(Nc4cccc(S(N)(=O)=O)c4)n3)cc2nn1C` reads 77.5%.
On the same count and under the same terms, the result for `CN(C)CCNC(=O)Nc1ccc(N(C)c2ccnc(Nc3ccc(CS(C)(=O)=O)cc3)n2)cc1` reads 14.9%; that for `COc1ccc2ncn(-c3cc(O[C@H](C)c4ccccc4C(F)(F)F)c(C(N)=O)s3)c2c1`, 4.27%.
Regarding `Cc1nnc(-c2cccc(-c3ccc(C(=O)NCC4CC4)cc3)c2)o1`, the inhibition was determined as 7.32%.
The same measure, in the same setting: the result for `CS(=O)(=O)Nc1ccc(-c2cc(-c3ccccc3)cc(C(N)=O)c2N)cc1` reads 2.84%; that for `CN1CCC(n2cnc(-c3ccc(F)cc3)c2-c2ccnc(NCCO)n2)CC1`, 1.73%.
Same read-out and setting: the result for `COC(=O)Nc1nc2ccc(Oc3ccc(NC(=O)Nc4cc(C(F)(F)F)ccc4F)cc3)cc2s1` reads 88.4%; that for `COc1ccc(Nc2ncc(-c3ccccc3)o2)cc1OC`, 23.1%.
The same measure, in the same setting: the result for `OCCCNc1nccc(-c2c(-c3ccc(F)cc3)nn3cc(C(F)(F)F)ccc23)n1` reads 11.4%; that for `Fc1cccc(COc2ccc(Nc3ncncc3C#Cc3ccccc3)cc2Cl)c1`, 5.48%; that for `CS(=O)(=O)CCNCc1ccc(-c2ccc3ncnc(Nc4ccc(OCc5cccc(C(F)(F)F)c5)cc4)c3c2)o1`, 2.84%.
With `CS(=O)(=O)CCNCc1ccoc1-c1ccc2ncnc(Nc3ccc(OCc4ccccc4)cc3)c2c1`, the inhibition is 0.18%.
Still for that read-out and setting: the figure for `N#Cc1cccc(Nc2ncc(-c3ccccc3)o2)c1` is 3.79%; for `N#Cc1ccc2c(-c3ccnc(NC4CC4)n3)c(-c3ccc(F)cc3)nn2c1` it is 8.1%.
The same measure, in the same setting: the result for `Cc1ccc(-c2cc3c(NC(=O)C4CC4)ncnc3o2)cc1` reads 27.6%; that for `NS(=O)(=O)c1cccc(N/C=C2\C(=O)Nc3ccccc32)c1`, 30.6%; that for `O=C(O[C@H]1CN[C@H](C#Cc2cc3ncnc(Nc4ccc5c(cnn5Cc5ccccc5)c4)c3s2)C1)N1CCOCC1`, 4.66%.
On the same count and under the same terms, the figure for `Cc1cc(O)cc(C)c1/C=C/c1cncc(C(N)=O)c1` is 8.88%.
Consider `CS(=O)(=O)CCNCc1ccc(-c2ccc3ncnc(Nc4ccc(OCc5ccccc5)cc4)c3c2)o1`, for which the inhibition turned out to be 9.8%.
